Assay results from PubChem BioAssay (Tox21).
Records with an inconclusive call do not appear. A call without a number means that no potency is given here. The source holds several records for some structures; these can differ, active in one and inactive in another. Active and inactive are the calls of the source. The call rests on the fitted dose curve.

Experiment: qHTS assay to identify small molecule agonists of the hypoxia (HIF-1) signaling pathway - cell viability counter screen (AID 1224844); further: nearly all actives have a fitted effect of over 50% in size
Conditions: HRE-bla ME-180 viability, CellTiter-Glo luminescence, 17 h; series mostly up to 76.8 µM
Summary of the method: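 Cytotoxicity was measured in parallel with the HRE-driven beta-lactamase readout: after 17 hrs of compound exposure at 37C, HRE-bla ME-180 cells received CellTiter-Glo and luminescence was recorded 30 min later.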
Potency means the concentration at half of the fitted maximal effect.

SMILES	Potency
COC(=O)CCCCC(=O)OC	inactive
O=C(NCC1CCCCN1)c1cc(OCC(F)(F)F)ccc1OCC(F)(F)F (stereo not drawn)	inactive
CCCCCNCCCCC	inactive
OB(O)O	inactive
C=C(C)CC(C)(C)C	inactive
O=[N+]([O-])c1cc(C(F)(F)F)ccc1Cl	inactive
CCCCCCC(=O)O	inactive
CC(=O)OC/C=C(\C)CCC=C(C)C	inactive
OC[C@H]1O[C@@H](Oc2ccc(O)cc2)[C@H](O)[C@@H](O)[C@@H]1O	inactive
CC1(C)C(=O)N(Cl)C(=O)N1Cl	inactive
CC(=O)c1nccs1	inactive
COc1ccc2cc3[n+](cc2c1OC)CCc1cc2c(cc1-3)OCO2	inactive
CC(O)CNCC(C)O (stereo not drawn)	inactive
Cc1ccccc1Cl	inactive
CO[Si](CCCNCCN)(OC)OC	inactive
Oc1ccc(Cc2ccccc2O)cc1	inactive
CCCN(CCC)C(=O)SCC	inactive
CS(=O)(=O)c1ccc(Cl)cc1	inactive
CC[N+](CC)(CC(=O)Nc1c(C)cccc1C)Cc1ccccc1	inactive

SMILES	Potency
COc1ccc([C@@H]2CC(=O)c3c(O)cc(O[C@@H]4O[C@H](CO[C@@H]5O[C@@H](C)[C@H](O)[C@@H](O)[C@H]5O)[C@@H](O)[C@H](O)[C@H]4O)cc3O2)cc1OC	inactive
C1CCCNCC1	inactive
NC(=O)NC(N)=O	inactive
O=[N+]([O-])c1ccccc1C(F)(F)F	inactive
CC(=O)OC(C)(C)C1CC=C(C)CC1 (stereo not drawn)	inactive
CCCCCCCC(=O)O	inactive
CC(COCC(C)OC(=O)c1ccccc1)OC(=O)c1ccccc1 (stereo not drawn)	inactive
Cc1ccncc1	inactive
COc1c(Cl)ccc(Cl)c1C(=O)O	inactive
CN=C(NC#N)NCCSCc1nc[nH]c1C	inactive
OCC(O)CS (stereo not drawn)	inactive
CCOC(=O)CC(=O)OCC	inactive
COC(=O)/C=C\C(=O)OC	inactive
CC1=CC(=O)CC(C)(C)C1	4.49 µM (active) and inactive
CC(=O)CC(=O)N(C)C	inactive
O=c1n(CCCN2CCN(c3cccc(Cl)c3)CC2)nc2ccccn12	inactive
N#CCC(=O)O	inactive
NC(=O)c1ncn([C@@H]2O[C@H](CO)[C@@H](O)[C@H]2O)n1	18.3 µM (active)
c1cnc2c(c1)ccc1cccnc12	inactive
